Data on 40 compounds can be found in PubChem BioAssay (NCI).

“And” between values parts separate entries of the source, which are not always exact repeats. Equal entries are not always repeated. This is part of a sample that, as a whole, favours compounds with a hit. Of some 83,000 tested, about 20% had one in any assay.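 Assay: single dose, 48 h. Readout: percent growth (0 = no net growth; negative = cell death). Active: <10.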 Unmarked numbers belong to inactive results. The source made the active and inactive calls.

The test system of this assay is MDA-MB-468 breast. The assay is described as follows: NCI-60 one-dose screen, 48 h (100 = growth as untreated, 0 = no growth, -100 = all killed). To be noted: 10 µM unless noted.
As for `O=C(CSc1nc2ccccc2c(=O)n1-c1ccccc1)N/N=C/c1ccc(Oc2ccc(Br)cc2)cc1`, the growth is 65.1%.

For `CCN(CC)c1ccc(/C=N/NC(=O)c2ccc(NS(C)(=O)=O)cc2)cc1`, the growth was 20.2%.

As for `COc1cc(/C=C2\COc3ccc(O)cc3C2=O)cc(OC)c1`, the growth is 54.1%.

On to `CC(=O)C1=C(O)C=C2Oc3c(C(=O)/C=C/c4c(Cl)cccc4Cl)c(O)c(C)c(O)c3[C@]2(C)C1=O`, for which the growth is -39.7% (active).

With `O=C(CCN1C(=O)/C(=C/c2ccc(O)cc2)SC1=S)Nc1ccc(Cl)cc1`, the growth is 95.3%.

Regarding `C=C(C)[C@@H]1CC[C@]2(CNCCO)CC[C@]3(C)[C@H](CC[C@@H]4[C@@]5(C)CCC(N)[C@@](C)(CO)[C@@H]5CC[C@]43C)[C@@H]12` (stereo not given in full), the growth is -86.8% (active).

For `c1csc(-c2cc(-c3cc(-c4cccs4)[nH]n3)n[nH]2)c1`, the growth was 77.3%.

With `CC1=NN(C(=O)c2nn(-c3ccc(Cl)cc3)cc2O)C(=O)C1`, the growth was 54.6%.

`COc1cc(OCc2cccc(-c3ccc(C(O)c4nccs4)cc3)c2C)cc(OC)c1CNCCNC(C)=O` (stereo not given): the growth is 92.1%.

With `CC1(C)OCC(COC(c2ccccc2)(c2ccccc2)c2ccccc2)O1` (stereo not given), the growth was 109%.

For `CCn1c2ccccc2c2cc(-n3nncc3-c3ccccc3)ccc21`, the growth is 46.4%.

For the compound `CC1=NN(c2nc(SCC(=O)Nc3nc4ccc(C)cc4s3)nc(-c3ccccc3)c2C#N)C(=O)C1`, the growth is 111%.

As to `Cc1cc(Cl)nc(N(CCCNc2ccnc3cc(Cl)ccc23)Cc2cccs2)n1`, the growth is -30.1% (active).

`O=CNCCc1ccccc1`: the growth was 97.8%.

Turning to `COc1cc(C2C(C(=O)c3cccs3)=C(O)C(=O)N2CCN2CCOCC2)cc(OC)c1OC` (stereo not given), the growth was 101%.

With `Nc1nonc1-c1nc2ccccc2n1Cc1ccc(F)cc1`, the growth is 23.6%.

Consider `CCN(CC)CCNC(=O)c1ccc(NC(C)=O)cc1`, for which the growth is 111%.

In the case of `COc1cccc(C(=O)O)c1OC`, the growth was 105%.

`CN1CCN(c2nc(-c3cnc4ccccc4n3)cc3ccccc23)CC1`: the growth was 9.21% (active).

As for `C=CCC(=O)N[C@H](/C=C/C(=O)O)Cc1ccc(-c2cc(Cl)cc(Cl)c2)cc1`, the growth was 101%.

For the compound `O=C1/C(=C/c2ccccc2)CCC/C1=C\c1ccccc1`, the growth is 63.2%.

As to `CCN1C(=O)N(CC)C2Nn3c(s/c(=C4\C(=O)N(CC(C)C)c5ccccc54)c3=O)=NC21` (stereo not given), the growth is 15.8%.

Turning to `C/C(=C(/c1ccc(Cl)cc1)c1ccc(OCCN2CCCC2)cc1)c1ccc(Cl)cc1`, the growth was 91.1%.

As for `COc1ccc(/C=N/NC(=O)c2ccc(S(C)(=O)=O)cc2)cc1OC`, the growth is 100%.

In the case of `CC(O)C(NC(=O)C1CCCN1C(=O)CNC(=O)C1CC(=O)NCC(=O)NC(Cc2c[nH]c3ccccc23)C(=O)NC(Cc2ccc(O)cc2)C(=O)NCC(=O)NC(CO)C(=O)NC(CCC(N)=O)C(=O)NC(Cc2c[nH]c3ccccc23)C(=O)N1)C(=O)NCC(=O)NC(CCC(N)=O)C(=O)NC(CCCNC(=N)N)C(=O)NC(CC(=O)O)C(=O)O` (stereo not given), the growth is 100%.

With `COc1ccc(/C(=N\N=C(N)N)c2ccc(Cl)cc2)cc1OC`, the growth was 52.8%.

On to `O=C(Nc1cccc([N+](=O)[O-])c1)c1ccc2ccccc2c1O`, for which the growth was 52.4%.

`O=[N+]([O-])c1ccc(N=Nc2cc(S(=O)(=O)O)c3cccc(S(=O)(=O)O)c3c2O)cc1`: the growth is 118%.

In the case of `COc1ccc(C(=O)CSc2nccc(Nc3ccc(C(=O)O)cc3)n2)cc1`, the growth was 104%.

For the compound `Cc1cc(Cl)cc(NS(=O)(=O)c2ccc(-c3cnc(C4CC4)o3)cc2)c1`, the growth is 11.3%.

As for `COC(=O)c1cc([N+](=O)[O-])cc([N+](=O)[O-])c1Cl`, the growth is -7.42% (active).

Take `C=C1CC[C@@H]2C(C)(C)[C@@H](O)CC[C@@]2(C)[C@@H]1COc1ccc2ccc(=O)oc2c1`: the growth is 53.1%.

`CC(=O)Cc1ccc(-c2ccccc2)cc1`: the growth was 93.7%.

Consider `C=CCn1c(SCC(=O)Nc2ccc(C(=O)/C=C/c3cccc([N+](=O)[O-])c3)cc2)nnc1-c1c[nH]c2ccccc12`, for which the growth is 81.9%.

As to `Cc1cc(C)c2c(n1)sc1c(Nc3ccc(Cl)cc3Cl)ncnc12`, the growth is 16.9%.

As to `N=C(N)c1ccc(-c2ccc(-c3ccc(Cl)cc3Cl)s2)nc1`, the growth is -13.7% (active).

With `ClC(Cl)c1nc(-c2cccs2)n2nc(-c3ccccc3)cc2n1`, the growth was -56.4% (active).

`CC(O)(CC(=O)CC(=O)c1ccccc1)c1ccccc1` (stereo not given): the growth is 94.9% and 101%.

As to `C=CC[Se]C(=O)Cc1c(C)n(C(=O)c2ccc(Cl)cc2)c2ccc(OC)cc12`, the growth is -37.5% (active).

In the case of `O=C(CCCCCCN1CC(=O)N2[C@H](c3ccc(Cl)cc3)c3[nH]c4ccccc4c3C[C@@H]2C1=O)NO`, the growth was 36.5%.
